Measured values taken from PubChem BioAssay (NCI).
About 83,000 compounds went through this panel and 20% of them were active in at least one assay; those are over-represented in the sample as a whole.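 Step 1: grow cells in 96-well plates. Step 2: add test compound at a single concentration. Step 3: incubate 48 h. Step 4: record percent growth.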 A number with no mark means an inactive call. Calls of active or inactive are those of the source. The calls were made as follows: active = growth percent below 10; inactive = the rest.

Experiments:
Assay in all cases: NCI-60 one-dose screen, 48 h (100 = growth as untreated, 0 = no growth, -100 = all killed)
Settings in all cases: 10 µM unless noted
HCT-15 colon = system: HCT-15 colon
HT29 colon = system: HT29 colon
SNB-75 CNS = system: SNB-75 CNS
SNB-19 CNS = system: SNB-19 CNS
U251 CNS = system: U251 CNS
PC-3 prostate = system: PC-3 prostate
SK-MEL-5 melanoma = system: SK-MEL-5 melanoma
UACC-62 melanoma = system: UACC-62 melanoma
LOX IMVI melanoma = system: LOX IMVI melanoma
SK-MEL-28 melanoma = system: SK-MEL-28 melanoma
SK-MEL-2 melanoma = system: SK-MEL-2 melanoma
EKVX NSCLC = system: EKVX NSCLC
SN12C renal = system: SN12C renal
UO-31 renal = system: UO-31 renal
TK-10 renal = system: TK-10 renal
ACHN renal = system: ACHN renal
CAKI-1 renal = system: CAKI-1 renal
A498 renal = system: A498 renal
CCRF-CEM leukemia = system: CCRF-CEM leukemia
MOLT-4 leukemia = system: MOLT-4 leukemia

| SMILES | growth (HCT-15 colon) | growth (HT29 colon) | growth (SNB-75 CNS) | growth (SNB-19 CNS) | growth (U251 CNS) | growth (PC-3 prostate) | growth (SK-MEL-5 melanoma) | growth (UACC-62 melanoma) | growth (LOX IMVI melanoma) | growth (SK-MEL-28 melanoma) | growth (SK-MEL-2 melanoma) | growth (EKVX NSCLC) | growth (SN12C renal) | growth (UO-31 renal) | growth (TK-10 renal) | growth (ACHN renal) | growth (CAKI-1 renal) | growth (A498 renal) | growth (CCRF-CEM leukemia) | growth (MOLT-4 leukemia) |
| --- | --- | --- | --- | --- | --- | --- | --- | --- | --- | --- | --- | --- | --- | --- | --- | --- | --- | --- | --- | --- |
| O=C(/C=C/CN1CCCCC1)Nc1cc2c(Nc3ccc(F)c(Cl)c3F)ncnc2cc1OCCOC(F)F | 7.81% (active) | 2.26% (active) | -12.1% (active) | 40.9% | 31.1% | 1.81% (active) | 25.3% | 34.1% | 12.5% | 48.6% | 36.1% | 11.8% | 7.28% (active) | 10.4% | 8.8% (active) | 5.75% (active) | 5.99% (active) | -21.7% (active) | 24.6% | 1.31% (active) |
| CC/C=C\C[C@H](O)C/C=C1/C(=O)C(Cl)=C[C@@H]1C/C=C\CCCC(=O)O | 16.2% | 18.7% | 71.7% | 74.7% | 17.5% | 43.7% | 69.1% | 1.46% (active) | 4.09% (active) | 43.7% | 54% | 63.9% | 22.8% | 64.2% | 78.9% | 45.3% | 79.1% | 134% | 2.58% (active) | 40.5% |
| NC(=O)c1c(NC(=O)c2ccc(OCC3CCCO3)cc2)sc2c1CCCC2 (stereo not given) | 101% | 105% | 135% | 106% | 95.2% | 74.4% | 78.2% | 85% | 105% | 125% | 84.9% | 89.6% | 90.7% | 35% | 126% | 106% | 108% | 86.5% | 79.9% | 99.3% |
| Cc1nc2scc(-c3ccccc3)n2c(=O)c1CCO | 96.1% | 103% | 71.6% | 98.3% | 103% | 87.7% | 100% | 97.6% | 92.3% | 113% | 124% | 92.3% | 98.8% | 72.5% | 99.9% | 98.9% | 80.5% | 86.8% | 103% | 106% |
| COc1cc(-c2csc(NC(=O)Nc3ccc(Cl)cc3Cl)n2)cc(OC)c1OC | 23% | 10.8% | 4.13% (active) | 41.7% | 25.7% | 18.7% | 18.4% | 30.9% | 28.9% | 62.6% | 62.7% | 46.6% | 59.5% | 34.6% | 54.6% | 30.3% | 37.8% | 34.8% | 33.3% | 33.4% |
| C=C1C(=O)O[C@H]2[C@H]1CC/C(Cn1cc(-c3ccc(N)cc3)nn1)=C\CC[C@@]1(C)O[C@@H]21 | -46.9% (active) | -59.4% (active) | 25.6% | 61.3% | 34.1% | 24.1% | 35.3% | -37.4% (active) | -63.6% (active) | -17% (active) | 41.9% | -19.9% (active) | -7.63% (active) | -74.3% (active) | 17.9% | 3.22% (active) | 16.7% | 44.1% | -17.7% (active) | 5.77% (active) |
| COc1cc(Br)c(OC)cc1Br | 103% | 96.4% | 90.4% | 108% | 98.9% | 91.2% | 98.4% | 94.8% | 90% | 105% | 101% | 76% | 110% | 60.4% | 140% | 92.4% | 85.2% | 88.7% | 116% | 98.3% |
| O=C(NCCc1c[nH]c2ccccc12)C1Cc2ccccc2CN1C(=O)c1ccco1 (stereo not given) | 111% | 114% | 106% | 112% | 98.5% | 96.9% | 95.6% | 93.4% | 94.9% | 116% | 69.5% | 102% | 111% | 53.5% | 110% | 96.6% | 107% | 107% | 81.2% | 77.1% |
| O=C1C2=C(C(=O)c3c(O)ccc(O)c31)N(c1cccnc1)Cc1ccccc1O2 | -32.8% (active) | -60.4% (active) | 22.1% | 5.25% (active) | 2.04% (active) | -31.7% (active) | 11.4% | -76.5% (active) | -64.6% (active) | -72% (active) | -42.6% (active) | 2.08% (active) | -43.8% (active) | -83.5% (active) | -99.2% (active) | -85.4% (active) | -96.2% (active) | 99% | -1.32% (active) | -18.5% (active) |
| CCC(=O)Nc1ccccc1C#C/C=C\C#Cc1ccccc1SC | 43.9% | 29.6% | 60.6% | 79.3% | 48.9% | 51.9% | 23.8% | 40.1% | 57.9% | 81.2% | 28% | 65.6% | 82.1% | 21.5% | 71.5% | 77.7% | 70.6% | 59.9% | 26.9% | 40.7% |
| Cc1ccnc2nc(C(=O)OCC(=O)Nc3ccc(-c4ccccc4)cc3)nn12 | 105% | 108% | 95% | 103% | 101% | 102% | 105% | 116% | 99% | 110% | 77.3% | 104% | 102% | 62.8% | 118% | 107% | 91% | 105% | 91.6% | 65% |
| O=C(Nc1ccc(I)cc1)c1cccc([N+](=O)[O-])c1O | 18.6% | 28.1% | 41.2% | 16.8% | 10.3% | 7.46% (active) | -44.1% (active) | 20.8% | 8.65% (active) | 21.5% | -11.9% (active) | 8.49% (active) | 20.3% | -0.371% (active) | 7.73% (active) | 21.8% | 13.4% | -6.2% (active) | 25.9% | 8.55% (active) |
| Nc1nc(-c2cc3ccccc3o2)cc(=O)c(=O)[nH]1 | 103% | 99.7% | 102% | 86.6% | 91.9% | 97.7% | 90.4% | 94.6% | 98.6% | 112% | 98.9% | 99.7% | 106% | 110% | 103% | 94.3% | 91.9% | 99.2% | 84.2% | 96.6% |
| N#Cc1c(NC(=O)c2ccc([N+](=O)[O-])o2)[n+]([O-])c2cc(F)c(F)cc2[n+]1[O-] | 95.1% | 102% | 114% | 121% | 102% | 98.8% | 79.6% | 100% | 84.7% | 99.7% | 34.6% | 149% | 108% | 40.8% | 179% | 109% | 113% | 151% | 100% | 120% |
| CCc1c(C(=O)Nc2ccc3ccccc3c2)[nH]c(C)c1C(C)=O | 79.1% | 93.7% | 84.4% | 110% | 98.3% | 74% | 77.4% | 87.2% | 96.3% | 97.8% | 87.9% | 84.3% | 96.6% | 86.8% | 99.8% | 98.6% | 86.4% | 80.2% | 96.1% | 68.5% |
| COc1cccc2nc(Nc3ccc(NC(=O)c4ccc5ncccc5c4)cc3)ccc12 | 51.5% | 63.3% | 80.8% | 90.3% | 61.8% | 52.3% | 80.7% | 97.4% | 84.6% | 73.8% | 115% | 87.5% | 97.8% | 82.4% | 108% | 92.8% | 70.2% | 83.4% | 69.4% | 67.1% |
